TDP1 cell CPT: growth inhibition of DT40 Tdp1-/-;hTDP1 cells with camptothecin (screen for TDP1 inhibitors); 420,000 tested, 12% active; Potency, µM (titrated, usually from 46.2 µM), for the others: at the top dose activity change, negative = growth inhibition, hits mostly inhibitors; chicken DT40 Tdp1-/-;hTDP1 cells + 20 nM CPT, ATP luminescence, 48 h; also: % is scaled to controls: 0 for no effect and ±100 for the full control effect; nearly all actives have a fitted effect of over 55% in size
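Cell growth measured by CellTiter-Glo luminescence after a minimum 48 h, 37 C compound exposure with 20 nM CPT in Tdp1-knockout DT40 cells stably expressing hTDP1, seeded 400/well; qHTS titration format.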
ClpP mod: qHTS Assay for Activators of ClpP. 340,000 tested, 1.9% active. Potency, µM (titrated, usually from 57.5 µM), inactives show top-dose activity change, negative = active. purified B. subtilis ClpP, FRET peptide cleavage, 20 min. AID 651965, 2013; active = well fitted falling curve with a large enough effect; inconclusive = small, poorly fitted or top-dose-only effect; inactive = no such curve, though single readings can be large or run the other way; also: the source files actives as falling curves though it sought activators and does not explain the sign; nearly all actives have a fitted effect of over 65% in size
Target sequence (P80244 whole entry, looked up): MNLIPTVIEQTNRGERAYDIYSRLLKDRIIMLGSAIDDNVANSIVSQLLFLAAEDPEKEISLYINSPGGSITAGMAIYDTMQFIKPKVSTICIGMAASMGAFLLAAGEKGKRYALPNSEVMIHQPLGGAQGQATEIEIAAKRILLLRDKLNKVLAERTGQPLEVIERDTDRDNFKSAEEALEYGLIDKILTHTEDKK
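Buffer: 100 mM Tris/HCl pH8, 100 mM KCl, 0.05% low protease BSA, 2.5% glycerol, 0.01% Tween-20. ClpP 10 microg/mL final; 20 min RT; delta FRET normalized to ADEP and DMSO controls.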
TDP1 cell noCPT: qHTS for Inhibitors of human tyrosyl-DNA phosphodiesterase 1 (TDP1): qHTS in cells in absence of CPT; DT40 Tdp1-/- hTDP1 cells, no CPT, ATP luminescence, 48 h; Potency, µM (doses to about 46.2 µM), for the others: at the highest dose activity change, negative = growth inhibition, hits mostly inhibitors; 420,000 tested, 15% active; AID 686978, 2013; also: % is scaled to controls: 0 for no effect and ±100 for the full control effect; nearly all actives have a fitted effect of over 55% in size
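A cellular qHTS used chicken DT40 cells lacking endogenous Tdp1 but carrying stably transfected human TDP1. Compounds were applied without camptothecin, and cell growth kinetics were judged by ATP-dependent luminescence after ≥48 hr.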
TDP1 inh: TDP1 (human) enzyme inhibition; Potency, µM (titrated, usually from 130 µM), inactives show at the highest dose activity change, negative = inhibition, actives largely listed as inhibitors; 350,000 tested, 0.28% active; recombinant TDP1, AlphaScreen DNA substrate cleavage; Q9NUW8; AID 485290; also: % is scaled to controls: 0 for no effect and ±100 for the full control effect; nearly all actives have a fitted effect of over 40% in size
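Steps: enzyme plus compound, 15 min RT; add biotin/phosphotyrosine-FITC oligonucleotide (15 nM final), react 5 min; add donor/acceptor beads (10 ug/ml final), 10 min; read AlphaScreen. Tdp1 at 1 nM final.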
The depositor's hits bear a star; ? = inconclusive; . = not tested or not shown; [ ] = another dose, or the depositor's remark. In the library only some 17% were active in any assay of this set; here they are far more common. Unless noted, calls follow the shape of the dose curve; as a rule, active = well fitted curve in the direction sought with a large enough effect; inconclusive = small, poorly fitted or top-dose-only effect, or another doubt; inactive = no such curve, though single readings can be large; an effect the other way counts as inactive or inconclusive. Potency is read from the fitted curve at half-maximal effect.

SMILES	TDP1 cell CPT	ClpP mod	TDP1 cell noCPT	TDP1 inh
CCCCCC(=O)Nc1ccc(NC(=O)c2cc3ccccc3o2)c(OC)c1	6.5µM*	-15%	4.6µM*	-9%[12.3 µM]
O=c1cc(N/N=C/c2ccccc2)[nH]c(=O)[nH]1	4.1µM*	-3%	4.6µM*	.
CC1=NN(c2ccccc2)C(=O)C1C(=O)C(=O)Nc1ccc(F)cc1 (centres undefined)	?	-3%	?	8%
COC(=O)[C@H](Cc1ccccc1)NC(=O)N1CCN(Cc2ccccc2)CC1	?	4%	26µM*	2%
COc1ccc2c(CNCCc3ccccc3)c(C(=O)O)n(Cc3cccc(F)c3)c2c1	?	-20%	18µM*	5%
COc1ccc(-c2nc3ccccc3n2Cc2ccccc2)cc1COc1ccc(NC(C)=O)cc1	.	.	.	-2%
COc1ccc(C(C)=O)cc1CSc1nc2ccccc2c(=O)n1-c1ccccc1C	18µM*	-2%	21µM*	5%
Cc1ccc(Cl)cc1NC(=O)CCCN1C(=O)CCn2nc(-c3cn(C)c4ccccc34)cc21	?	-18%	?	3%
Cn1c(/C(C#N)=C(\O)c2ccccc2Cl)nc2ccccc21	15%	.	-22%	.
COc1cc(/C=C2\SC(=O)NC2=O)ccc1Oc1cnccn1	-17%	-5%	-9%	.
Cc1cc(C(=O)N2CCN(c3ccccc3F)CC2)c2c(C)nn(-c3ccccc3)c2n1	?	?	?	3%
CCOC(=O)c1c(NC(=O)CCl)sc(CN(C)C)c1-c1ccccc1	4.1µM*	.	9.2µM*	2%
Cc1cc2nc(-c3ccco3)c(Cc3ccccc3C(F)(F)F)n2c(C)c1Br	?	-4%	?	.
Cc1ccc(C)c(N2CCN(C(=O)c3cc4ccccn4n3)CC2)c1	?	-1%	23µM*	-8%
Cc1cc(C(=O)NNC(=S)NC(C)c2ccccc2)c2ccccc2n1 (centres undefined)	?	16%	?	10%
CC(C)c1ccc(NC(=O)CSC2=Nc3ccccc3C3=NC(CCC(=O)NC4CCCCC4)C(=O)N23)cc1 (centres undefined)	23µM*	4%	23µM*	3%
COC(=O)[C@H](Cc1ccc(O)cc1)NC(=O)Cn1cnc2c(SC)nc(N)nc21	-1%	?	-3%	-1%
Clc1ccc2oc3c(Cl)ncnc3c2c1	18µM*	.	6.5µM*	1%
CCCC(=O)OCCNc1cc(SCc2ccco2)c2nonc2c1[N+](=O)[O-]	?	-1%	?	1%
Cc1ccc(NC(=O)c2nc(S(C)(=O)=O)ncc2N(Cc2ccco2)Cc2ccco2)cc1	8.2µM*	-2%	12µM*	5%
CSc1ccc(CN(C)CC(=O)Nc2cccc(Br)c2)cc1	?	-2%	?	-3%
CCN(CC)S(=O)(=O)c1ccc2c(c1)N(CC(=O)NCCCN1CCN(c3cc(C)ccc3C)CC1)C(=O)CO2	2.6µM*	0%	4.6µM*	4%
O=C(CC(c1ccccc1)c1ccccc1O)NCc1ccccc1Cl (centres undefined)	23µM*	1%	16µM*	2%
CCc1cc(C(=O)NC2CCCN(Cc3ccccc3F)C2)n(C)n1 (centres undefined)	6.5µM*	1%	9.2µM*	0%
COc1ccc(-c2ccc(/C=C3\C(=O)N(c4ccccc4)N=C3c3ccccc3)o2)c([N+](=O)[O-])c1	?	0%	21µM*	7%
SMILES	TDP1 cell CPT	ClpP mod	TDP1 cell noCPT	TDP1 inh
COc1ccc(S(=O)(=O)N2CCCCC2)cc1C(=O)N1CCCCCC1	4%	14µM*	2%	.
COC(=O)c1ccc(CCc2cc(O)c(Br)cc2O)cc1	2.1µM*	?	2.3µM*	.
O=C(NNC(=O)C12CC3CC(CC(C3)C1)C2)c1ccccn1	4.1µM*	-2%	5.2µM*	7%
O=S(=O)(c1ccc(F)cc1)N1CCN(c2nc(-c3ccc(F)cc3)nc3cc(Cl)ccc23)CC1	.	.	.	0%
O=C1c2sc3nc4n(c(=O)c3c2CCC1Br)CCCCC4 (centres undefined)	3.3µM*	-1%	2.9µM*	.
COc1cccc(C(=O)Nc2sc3c(c2C(=O)O)CCCC3)c1	-24%	0%	?	.
CCN(CC)S(=O)(=O)c1ccc(N2CCOCC2)c(NC(=O)Cc2cccc3ccccc23)c1	?	-4%	16µM*	8%
Cn1c(=O)[nH]c(=O)c2c1nc(SCC(=O)Nc1ccccc1)n2Cc1ccccc1	23µM*	0%	18µM*	2%
CC(C)NC1=C(Cl)C(=O)c2ccccc2C1=O	18µM*	0%	?	0%
CCCCc1cc(=O)oc2cc(C)c3c(C(C)(C)C)coc3c12	?	-34%	?	4%
Cc1c(C(=O)N(CCO)Cc2ccccc2)oc2c(F)cccc12	?	-2%	-8%	.
COc1ccc(N(CC(O)Cn2c3ccccc3c3ccccc32)S(=O)(=O)c2ccccc2)cc1 (centres undefined)	?	?	?	3%
CCOc1ccc(N2C(=O)CC(Sc3nc(CC(C)C)ccc3C#N)C2=O)cc1 (centres undefined)	23µM*	.	?	7%
Cc1cc(OCC(=O)NC(C)c2ccccc2)ccc1[N+](=O)[O-] (centres undefined)	18µM*	.	16µM*	0%
CCN(CC)S(=O)(=O)c1ccc(N/N=C(\C)c2ccc3c(c2)OCO3)c([N+](=O)[O-])c1	?	1%	15µM*	5%
C[C@@H]1CN([C@H](C)CO)C(=O)c2c(c3ccccc3n2C)-c2ccccc2CO[C@@H]1CN(C)S(=O)(=O)c1cccs1	?	-1%	21µM*	.
COc1cc(OC)cc(-c2c(C#Cc3ccsc3)c3cc(-c4cc(OC)c(OC)c(OC)c4)ccc3n2C)c1	-13%	4%	-21%	0%
Cc1cccc(C(=O)Nc2cccc(C(=O)OCc3cc(=O)n4c5c(sc4n3)CCCC5)c2)c1	?	0%	?	4%
O=C(Nc1ccc(Cl)cc1)Nc1cnccn1	?	-7%	?	-4%
COc1ccc(-c2nc(-c3ccccc3)oc2Nc2c(C)cccc2C)cc1	.	.	.	7%
O=C(COc1ccc(/C=C\[N+](=O)[O-])cc1)N1CCOCC1	?	0%	?	6%
O=C(Nc1ccc(-c2nc3ccccc3[nH]2)cc1)c1cccc(N2C(=O)CCC2=O)c1	?	34%	12µM*	0%
CCCN(CCC)C(=O)c1nn(C)c2c1CSc1ccc(C)cc1-2	?	1%	18µM*	6%
O=C(Cn1c(=O)n(-c2ccccc2)c(=O)c2c3c(sc21)CCCC3)Nc1ccc(F)cc1F	?	-1%	?	1%
COc1cccc(CNC(=O)C2CCCN(S(=O)(=O)c3cn(C)cn3)C2)c1 (centres undefined)	-2%	1%	-11%	4%
Cc1cccc(-c2nc(CCNC(=O)c3ccc(Br)o3)cs2)c1	?	-2%	?	1%
CCN(C(=O)C1CCC(CNS(=O)(=O)c2cccc3nsnc23)CC1)c1ccc(C)c(C)c1 (centres undefined)	?	2%	26µM*	7%
CNC(=S)N/N=C/c1ccc(OCC(=O)Nc2c(C)cc(C)cc2C)c(OC)c1	21µM*	?	?	1%
COc1ccc(Cl)cc1-c1cc(C(=O)NCc2cccc(Cl)c2)[nH]n1	?	-23%	?	.
